Source: PubChem
HSF-1 act: increases HSF-1 driven luciferase reporter signal | NIH3T3-HGL HSF-1 luciferase reporter, MG132, 8 h; 100% = twice DMSO control signal | activation, % at 9 µM | actives 1.7% (n = 300,000);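 active = mean replicate activation of at least 50% with a set share of replicates each reaching 50%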;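 also: 0% = median of the neutral control wells and 100% = twice that signal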
FXN GAA850 act: frataxin GAA850 promoter activation; HEK293 lucGAA850 FXN promoter luciferase reporter, 24 h; percent of 10 µM SAHA response; activation, % at 6 µM; actives 0.56% (n = 360,000);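 active = activation above the average of all compounds screened plus 3 SD, cutoff fixed separately per campaign, cut at about 7.5% in these data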;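 also: 0% = DMSO wells and 100% = 10 µM SAHA wells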
HSP90 refold inh: HSP90 refolding inhibition in rabbit reticulocyte lysate; luciferase refolding luminescence, 3 h; inhibition, % at 5.6 µM; actives 0.91% (n = 290,000);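 active = inhibition above the screen-wide mean plus 3 SD, computed separately per campaign, cut at about 16% in these data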;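 also: 0% = DMSO wells and 100% = 60 µM geldanamycin wells; inhibitors lower the luminescence because luciferase stays unfolded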
HSF1 inhib: HSF1 inhibition | actives 0.77% (n = 300,000) | activity change, negative = inhibition, % at 7.5 µM (by protocol) | NIH3T3-HGL HSE-luciferase, MG132-induced, luminescence 8 h; active compounds read low;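 active = more than half of replicate wells show activity change below -50%, luminescence cut by over half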;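 also: luciferase reports HSF-1 transcriptional activity via heat shock element; 0% = median of DMSO wells and -100% = zero luminescence signal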
NR0B1 inh: inhibits human nuclear receptor DAX1. P51843. HEK293 Gal4-DAX1 luciferase reporter, luminescence. inhibition, % at 6.75 µM. actives 0.99% (n = 340,000). AID 504766;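 active = inhibition above the mean over all tested compounds plus 3 SD, cut at about 4.2% in these data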;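 also: 0% = DAX1-transfected cells with DMSO and 100% = empty-vector control cells with DMSO; inhibition shows as a rise in luminescence from relieved DAX1 repression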
Target sequence (P51843 207-470 limits assumed): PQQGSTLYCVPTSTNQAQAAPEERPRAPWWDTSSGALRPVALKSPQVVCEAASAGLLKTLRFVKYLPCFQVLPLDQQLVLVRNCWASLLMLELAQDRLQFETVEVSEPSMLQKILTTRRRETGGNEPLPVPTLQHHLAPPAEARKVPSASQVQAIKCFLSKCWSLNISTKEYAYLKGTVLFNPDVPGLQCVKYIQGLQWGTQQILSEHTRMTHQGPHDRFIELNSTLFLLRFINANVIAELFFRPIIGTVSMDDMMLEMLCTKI
AHR act: human AHR activation; P35869; AHR-responsive luciferase reporter cells, luminescence; activation, % at 5 µM; actives 2.5% (n = 320,000); AID 2796; in the data active = activation above about 47%;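 also: 0% = vehicle wells and 100% = reference agonist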
The depositor's hits bear a star; . = no result shown. Most compounds without a hit are left out; they make up all but 5.9% or so of the library.

SMILES	HSF-1 act	FXN GAA850 act	HSP90 refold inh	HSF1 inhib	NR0B1 inh	AHR act
O=C(Cn1nnc2ccccc21)c1ccc(Br)cc1	10.8	3.1	3.2	13.6	1.5	7.9
Cc1ccc(-c2cc(C(=O)NCCc3ccc(S(N)(=O)=O)cc3)c3ccccc3n2)cc1	20.6	0.6	2.9	11.0	-0.6	10.3
Cc1ccc(SCC(=O)NNC(=O)c2ccccc2)c(C)c1	-0.2	-1.8	1.4	3.0	0.9	-3.0
CC(/C=N/NC(=O)Cn1cnc2ccccc21)=C\c1ccccc1	-75.2	0.3	1.1	-65.8*	-1.0	-5.7
CCOc1ccc(NC(=O)Nc2cccnc2)cc1	-4.5	3.6	-3.8	-6.4	2.1	61.4*
O=C(NNC(=O)c1sccc1-n1cccc1)c1cccs1	.	-0.1	1.2	.	-0.2	47.1*
O=C(c1ccccc1)c1nc2c(n1O)CCCCC2	-3.8	0.9	-2.6	10.2	1.5	3.0
Cc1cccc(NC2=C/C(=N/S(=O)(=O)c3cccs3)c3ccccc3C2=O)c1	.	4.0	4.0	.	1.2	11.1
Cc1ccc2c(c1)c(C)c(C)n2CC(O)Cn1nnc2ccccc21 (stereo unspecified)	-91.1	2.4	3.1	-88.7*	-0.4	37.9
CC1(C(=O)Nc2ccc3nc[nH]c3c2)CCN1C(=O)CCc1ccccc1 (stereo unspecified)	.	0.7	.	.	.	.
c1ccc2sc(SCSc3nc4ccccc4s3)nc2c1	6.5	2.8	-1.4	9.3	-0.3	1.0
CC1=NN(c2nc(-c3ccccc3)cs2)C(=O)C1N=Nc1ccccc1 (stereo unspecified)	-45.8	0.1	0.8	-38.1	-1.1	46.1
COc1ccc(C(=O)Nc2ccc(S(=O)(=O)Nc3cc(C)nc(C)n3)cc2)cc1OC	1.0	0.8	-2.7	5.9	1.0	3.5
Cc1cccc(C2N=C(N)Nc3nc4ccccc4n32)c1 (stereo unspecified)	41.6	0.1	-1.5	7.5	4.8*	0.4
CCOC(=O)C(CC1=CS(=O)(=O)c2ccc(Cl)cc21)(NC(C)=O)C(=O)OCC	.	0.6	.	.	0.4	.
Cc1ccc(C(=O)NCC(=O)Nc2ccc3c(c2)CCC3)cc1	.	4.0	.	.	3.8	8.0
CCc1ccc(N(CC(=O)N2CCOCC2)S(C)(=O)=O)cc1	-0.5	-0.9	-5.7	-6.4	6.7*	-0.5
Cc1ccc(S(=O)(=O)CCC(=O)N2CCN(c3ccc([N+](=O)[O-])cc3)CC2)cc1	14.3	-0.5	0.4	-4.8	1.7	-1.6
COCCNC(=O)CSC1=N/C(=C/c2ccc(Cl)c(Cl)c2)C(=O)N1c1ccccc1F	-68.9	5.5	2.8	-60.9*	-0.9	8.6
CCCn1c2ccccc2c2nc3ccccc3nc21	5.5	6.2	-0.7	-2.9	1.0	78.5*
Cc1nc2ccc(NC(=O)CCS(=O)(=O)c3ccccc3)cc2s1	30.7	2.2	-0.5	14.3	5.2*	4.8
CC(=O)NCCc1nc2ccccc2n1CCc1ccccc1	-17.5	0.5	3.6	-7.9	-1.3	.
O=C1C=C(c2cc(Cl)cc(Cl)c2)C[C@@H](c2ccc3c(c2)OCO3)C1	.	1.6	.	.	0.9	29.8
COc1cc2c(cc1OC)C(=NO)CCCC2	.	1.3	.	.	0.0	.
Cc1ccc(/C=N/Nc2ccc3ccccc3n2)o1	.	2.3	13.5	.	-2.7	35.4
SMILES	HSF-1 act	FXN GAA850 act	HSP90 refold inh	HSF1 inhib	NR0B1 inh	AHR act
CC1(C)CC(/C=C/c2ccccc2)=Nc2ccccc2N1	22.8	5.4	6.4	7.3	6.0*	13.2
O=C(NCCc1ccc(Cl)cc1)c1ccc2ccccc2n1	18.6	4.0	-1.2	10.4	0.2	9.5
O=C(O)CCSc1nc2ccccc2s1	-65.0	-10.9	12.3	-63.5*	-2.1	-11.6
O=C(Nc1ccc(F)cc1)c1cccc2ccccc12	12.3	2.8	-3.5	3.6	-0.3	57.5*
CCSc1nnc(NC(=O)C2CCCCC2)s1	7.9	1.6	-0.1	9.7	4.7*	20.3
O=C(/C=C/c1ccc(F)cc1)NC(=S)N1CCN(c2ccccn2)CC1	59.3*	4.1	-0.7	50.8	0.2	18.3
O=c1c2[nH]c3ccc(F)cc3c2nc2n1CCS2	12.9	1.9	-1.5	4.6	0.0	31.9
OC(CNC1Cc2ccccc2C1)c1ccccc1 (stereo unspecified)	-9.7	3.9	6.8	-5.7	-0.1	2.9
C[C@@H]1CN([C@H](C)CO)C(=O)CCCn2nncc2CO[C@H]1CN(C)S(=O)(=O)c1ccc2c(c1)OCCCO2	.	0.8	.	.	0.8	.
